Source: PubChem (several laboratories)
MEKK2mut PB1 HTS – MEK5 binding signal on mutant MEKK2 PB1, primary screen, biochemical, multiplex bead flow cytometry, Alexa488-MEK5 | percent response, % at 10 µM | 290,000 tested, 0.35% active | Alexa488-MEK5 binding to MEKK2 mutant; in the data active = percent response above about 24%, passing the limit was not always enough
Arbovirus anti – antivirals against arbovirus infection, primary screen, cell-based, full library, 10K replicate subset; arbovirus infection cell-based antiviral screen; AID 1251, 2008; 200,000 tested, 0.37% active; inhibition, % at 10 µM; in the data active = inhibition above about 30%
MEKK3 PB1 HTS – modulators of MEKK3-MEK5 PB1 binding, primary screen, biochemical, wildtype MEKK3, multiplex bead flow cytometry, Alexa488-MEK5; bead-based flow cytometry, Alexa488-MEK5 binding to MEKK3; actives lie on both sides; 0 = blocked by unlabeled MEK5, 100 = vehicle; 290,000 tested, 1.4% active; binding response (% of control), % at 10 µM;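 active = binding response more than 3 SD above or below the average of its plate-row segment, actives on both sides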;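 also: Alexa488 bead fluorescence after subtracting the streptavidin-only scavenger bead signal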
Target sequence (Q99759 whole entry, looked up): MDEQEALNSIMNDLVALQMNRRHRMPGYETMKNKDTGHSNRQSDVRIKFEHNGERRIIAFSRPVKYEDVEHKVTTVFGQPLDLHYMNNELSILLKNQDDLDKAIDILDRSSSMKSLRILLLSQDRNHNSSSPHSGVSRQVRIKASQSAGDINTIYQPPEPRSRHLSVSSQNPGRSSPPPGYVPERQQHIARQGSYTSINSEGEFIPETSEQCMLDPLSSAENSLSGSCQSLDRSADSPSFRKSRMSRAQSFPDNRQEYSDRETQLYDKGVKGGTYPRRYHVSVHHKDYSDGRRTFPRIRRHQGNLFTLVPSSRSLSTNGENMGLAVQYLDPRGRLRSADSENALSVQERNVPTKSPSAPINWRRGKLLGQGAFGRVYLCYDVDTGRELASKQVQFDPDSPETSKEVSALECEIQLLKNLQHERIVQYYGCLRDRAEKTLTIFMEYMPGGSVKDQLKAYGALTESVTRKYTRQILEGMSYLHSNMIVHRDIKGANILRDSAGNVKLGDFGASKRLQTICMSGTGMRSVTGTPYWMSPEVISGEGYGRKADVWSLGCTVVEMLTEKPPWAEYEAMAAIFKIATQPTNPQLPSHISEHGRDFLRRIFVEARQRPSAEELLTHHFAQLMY
MEKK2wt PB1 HTS – modulators of MEK5 binding to wildtype MEKK2, primary screen, biochemical, multiplex bead flow cytometry, Alexa488-MEK5. Mitogen-activated protein kinase kinase kinase 2 (Homo sapiens), Q9Y2U5. Alexa488-MEK5 binding to MEKK2 WT; actives lie on both sides. binding response (% of control), % at 10 µM. 290,000 tested, 1.1% active; in the data active = binding response below about 67% or above about 130%
Pf gametocyte – late stage P. falciparum gametocyte viability inhibitors, primary screen, ATP luminescence, HTS | P. falciparum stage V gametocytes, 24 h | inhibition, % at 10.9 µM | 150,000 tested, 0.065% active | AID 743093, 2013;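 active = inhibition above the mean plus 3 SD of compounds within the control limits, set per campaign, cut at about 38% in these data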;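 also: 0% = DMSO wells and 100% = medium only without gametocytes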
MEKK2wt confirm – modulators of MEK5 binding to wildtype MEKK2, confirmation, biochemical, single concentration, multiplex bead flow cytometry. binding response (% of control), % at 10 µM. Alexa488-MEK5 binding to MEKK2 WT; actives lie on both sides. shares compounds with MEKK3 PB1 HTS. 5,900 tested, 2.4% active; in the data active = binding response below about 16% or above about 210%; inactive = in between
MEKK2mut-MEK5 – mutant MEKK2 PB1-MEK5 binding signal retest – biochemical, single concentration, multiplex bead flow cytometry, confirmation; percent response, % at 10 µM; AID 1893, 2009; shares compounds with MEKK3 PB1 HTS; Alexa488-MEK5 binding to MEKK2 mutant; 5,900 tested, 2% active; in the data active = percent response mostly above about 71%, no sharp cut-off; inactive = mostly below about 38%;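 also: higher means compound restores mutant binding toward wildtype level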
MEKK3-MEK5 inh – MEKK3 wild-type PB1 binding to MEK5, inhibitors, confirmation, biochemical, bead multiplex flow cytometry, single concentration, wildtype. shares compounds with MEKK3 PB1 HTS. Alexa488-MEK5 binding to MEKK3; stronger effect = lower value. binding response (% of control), % at 10 µM. 5,900 tested, 1.8% active;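 active = binding response below 72% of control, or above a set upper limit, though filed actives all read lower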;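 also: 100% = DMSO only wells and 0% = binding blocked by excess unlabeled MEK5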
* marks the source's active call; other numbers are inactive results; [ ] = dose if it differs, or a comment. In the library only some 2.4% were active in any assay of this set; here they are far more common.

CC(C)(C)C(=O)NC(n1cnc2c(N3CCOCC3)ncnc21)C(Cl)(Cl)Cl (centres undefined) was read as MEKK2mut PB1 HTS -3, Arbovirus anti -2, MEKK3 PB1 HTS 97, MEKK2wt PB1 HTS 97 and Pf gametocyte 7.
For CCC(C(=O)OC)n1cnc2c(nnn2-c2ccc(C)cc2)c1=O (centres undefined) the results were MEKK2mut PB1 HTS 5, MEKK3 PB1 HTS 103 and MEKK2wt PB1 HTS 105.
Screening COc1ccc(-c2nc(SC(CC(=O)NCc3ccccc3)c3ccc(OC)c(OC)c3)n[nH]2)cc1 (centres undefined) returned MEKK2mut PB1 HTS 0, Arbovirus anti -13, MEKK3 PB1 HTS 128*, MEKK2wt PB1 HTS 101, Pf gametocyte -14, MEKK2wt confirm 94, MEKK2mut-MEK5 -9 and MEKK3-MEK5 inh 94.
`CCCCCN=CC1=C(O)CC(c2ccccc2)CC1=O` (centres undefined) gave MEKK2mut PB1 HTS -18, Arbovirus anti -4, MEKK3 PB1 HTS 78, MEKK2wt PB1 HTS 75 and Pf gametocyte -6.
`Cc1ccccc1OCCn1cc(/C=C(\C#N)C(=O)NCc2ccco2)c2ccccc21` gave MEKK2mut PB1 HTS -2, Arbovirus anti -14, MEKK3 PB1 HTS 75*[inhibitor], MEKK2wt PB1 HTS 67, Pf gametocyte 11, MEKK2wt confirm 101, MEKK2mut-MEK5 -2 and MEKK3-MEK5 inh 103.
CCOC(=O)N1CCC(NC(=O)c2cc(C(=O)Nc3cccc(C(F)(F)F)c3)ccc2CO)CC1 was read as MEKK2mut PB1 HTS 1, Arbovirus anti 21, MEKK3 PB1 HTS 131*, MEKK2wt PB1 HTS 117, MEKK2wt confirm 103, MEKK2mut-MEK5 -1 and MEKK3-MEK5 inh 103.
Screening O=C(c1cc(-c2cccc(Cl)c2)nc2ccccc12)N1CCCC1 returned MEKK2mut PB1 HTS 8, MEKK3 PB1 HTS 100 and MEKK2wt PB1 HTS 102.
Screening Cc1cc(Nc2ccc(C)c(Cl)c2)nc(N2CCOCC2)n1 returned MEKK2mut PB1 HTS 26, MEKK3 PB1 HTS 130*, MEKK2wt PB1 HTS 123, Pf gametocyte -1, MEKK2wt confirm 106, MEKK2mut-MEK5 -3 and MEKK3-MEK5 inh 102.
Screening COc1ccc(C(=O)Nc2ccc3nc(N4CCN(C)CC4)cc(C)c3c2)c(OC)c1 returned MEKK2mut PB1 HTS 24*, MEKK3 PB1 HTS 106, MEKK2wt PB1 HTS 156*, MEKK2wt confirm 142, MEKK2mut-MEK5 34 and MEKK3-MEK5 inh 108.
`COc1ccc(-n2nc(C(=O)Nc3nc4ccc(OC)cc4s3)c3ccccc3c2=O)cc1` gave MEKK2mut PB1 HTS 15, Arbovirus anti -11, MEKK3 PB1 HTS 101 and MEKK2wt PB1 HTS 109.
For COCCCNc1nc2nonc2nc1N1CCC(C(C)N2CCOCC2)CC1 (centres undefined) the results were MEKK2mut PB1 HTS 1, Arbovirus anti 4, MEKK3 PB1 HTS 100, MEKK2wt PB1 HTS 105 and Pf gametocyte -2.
`COc1ccc(N2C(=O)/C(=C/c3ccc([N+](=O)[O-])cc3)C=C2c2ccccc2)cc1` gave MEKK2mut PB1 HTS -6, Arbovirus anti -9, MEKK3 PB1 HTS 76*[inhibitor], MEKK2wt PB1 HTS -10*, MEKK2wt confirm 88, MEKK2mut-MEK5 -5 and MEKK3-MEK5 inh 91.
For CC(=O)N1CCc2cc(S(=O)(=O)NCC(=O)NCc3ccc(Cl)cc3)ccc21 the results were MEKK2mut PB1 HTS 1, MEKK3 PB1 HTS 103 and MEKK2wt PB1 HTS 104.
Screening CCOc1ccc(N=C2NC(=O)SC2CC(=O)OC)cc1 (centres undefined) returned MEKK2mut PB1 HTS 5, MEKK3 PB1 HTS 103, MEKK2wt PB1 HTS 98 and Pf gametocyte 14.
`COc1ccc(NC(=O)C(NC(=O)CC2NC(=O)NC2=O)c2ccccc2)cc1` (centres undefined) gave MEKK2mut PB1 HTS 0, Arbovirus anti -1, MEKK3 PB1 HTS 155*, MEKK2wt PB1 HTS 106, Pf gametocyte 15, MEKK2wt confirm 103, MEKK2mut-MEK5 1 and MEKK3-MEK5 inh 100.
`O=C(/C=C/c1ccc(F)cc1)c1ccc(N2CCOCC2)cc1` gave MEKK2mut PB1 HTS 18, MEKK3 PB1 HTS 125, MEKK2wt PB1 HTS 113 and Pf gametocyte -4.
Screening Cc1ccc(C)c(N2CCN(c3cnn(-c4nc5ccccc5s4)c(=O)c3Cl)CC2)c1 returned MEKK2mut PB1 HTS 1, Arbovirus anti -22, MEKK3 PB1 HTS 143*, MEKK2wt PB1 HTS 107, Pf gametocyte 2, MEKK2wt confirm 109, MEKK2mut-MEK5 12 and MEKK3-MEK5 inh 108.
Screening CC(=O)c1ccc(NC(=S)N2CCCC2)cc1 returned MEKK2mut PB1 HTS 6, MEKK3 PB1 HTS 104 and MEKK2wt PB1 HTS 108.
For COc1ccc(N2C(=O)/C(=C\c3ccco3)N=C2SCC(=O)NC(C)(C)C)cc1Cl the results were MEKK2mut PB1 HTS 3, Arbovirus anti -2, MEKK3 PB1 HTS 106, MEKK2wt PB1 HTS 101 and Pf gametocyte 5.
Screening Cn1c(-c2ccccc2)cnc1N returned MEKK2mut PB1 HTS 3, Arbovirus anti -15, MEKK3 PB1 HTS 103 and MEKK2wt PB1 HTS 108.
For COc1ccc(NC(=O)C2CCN(c3nc(C)cc(C)n3)CC2)cc1 the results were MEKK2mut PB1 HTS -1, Arbovirus anti 1, MEKK3 PB1 HTS 2.0*[inhibitor], MEKK2wt PB1 HTS 2.0*[inhibitor], Pf gametocyte -5, MEKK2wt confirm 102, MEKK2mut-MEK5 -4 and MEKK3-MEK5 inh 99.
Screening Cc1cc(C)c(COc2ccc(/C=N/n3c(C)n[nH]c3=S)cc2)c(C)c1 returned MEKK2mut PB1 HTS -2, Arbovirus anti -28, MEKK3 PB1 HTS 72*[inhibitor], MEKK2wt PB1 HTS 82, MEKK2wt confirm 91, MEKK2mut-MEK5 -10 and MEKK3-MEK5 inh 94.
`O=C(CN1CCOCC1)Nc1nc(-c2ccc3c(c2)CCN3S(=O)(=O)c2ccccc2)cs1` gave MEKK2mut PB1 HTS -26, Arbovirus anti -8, MEKK3 PB1 HTS 2.0*[inhibitor], MEKK2wt PB1 HTS 3.0*[inhibitor], Pf gametocyte -9, MEKK2wt confirm 99, MEKK2mut-MEK5 -9 and MEKK3-MEK5 inh 101.
CC(C)COC(=O)c1nnsc1NC(=O)Nc1ccccc1 was read as MEKK2mut PB1 HTS -13, Arbovirus anti 4, MEKK3 PB1 HTS 76*[inhibitor], MEKK2wt PB1 HTS 81, MEKK2wt confirm 96, MEKK2mut-MEK5 -6 and MEKK3-MEK5 inh 103.
